# Over roughly 33,000 sequences, “E-score (-0.5 to 0.5)” has its median near -0.016; the highest 2% begin near 0.3. For the sample, the highest values were picked, then their nearest neighbours and some sequences at random.
# Target: T1, Yer184c (UniProt P39961)
# T1 sequence: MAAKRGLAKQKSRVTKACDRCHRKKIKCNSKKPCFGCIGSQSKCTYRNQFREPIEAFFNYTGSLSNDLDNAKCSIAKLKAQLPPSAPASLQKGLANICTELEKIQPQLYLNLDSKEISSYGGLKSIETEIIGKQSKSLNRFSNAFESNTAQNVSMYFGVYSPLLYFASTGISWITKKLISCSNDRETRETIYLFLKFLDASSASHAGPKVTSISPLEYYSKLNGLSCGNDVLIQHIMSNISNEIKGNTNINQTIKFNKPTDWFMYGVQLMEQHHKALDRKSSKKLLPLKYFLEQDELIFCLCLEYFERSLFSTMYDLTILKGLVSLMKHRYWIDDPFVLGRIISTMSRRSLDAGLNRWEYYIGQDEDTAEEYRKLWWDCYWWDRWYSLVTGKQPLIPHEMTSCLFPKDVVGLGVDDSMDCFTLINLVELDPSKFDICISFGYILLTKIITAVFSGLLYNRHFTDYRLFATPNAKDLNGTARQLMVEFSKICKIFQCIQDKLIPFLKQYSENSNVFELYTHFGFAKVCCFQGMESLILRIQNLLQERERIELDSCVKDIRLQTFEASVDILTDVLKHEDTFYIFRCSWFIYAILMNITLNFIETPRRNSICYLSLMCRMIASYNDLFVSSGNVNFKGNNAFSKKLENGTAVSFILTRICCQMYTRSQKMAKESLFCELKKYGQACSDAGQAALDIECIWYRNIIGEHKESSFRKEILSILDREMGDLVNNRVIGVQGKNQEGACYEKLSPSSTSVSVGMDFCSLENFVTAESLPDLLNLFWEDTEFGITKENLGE
# Experiment: PBM E-score (8-mer binding enrichment) (E-score (-0.5 to 0.5)); higher = stronger / more preferred TF binding
# Conditions: protein concentration: 100 nM; construct: GST-full length
# Description: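 Universal 'all 10-mer' protein binding microarrays (Agilent AMADID 015681) probed with GST-tagged S. cerevisiae TFs (full-length or DBD) made by in vitro transcription/translation (PURExpress), about 100-200 nM. Bound TF was detected with fluorescent anti-GST. Each ungapped 8-mer (which stands for itself and its reverse complement) is scored by the PBM enrichment score (E-score), a modified Wilcoxon-Mann-Whitney statistic from -0.5 to +0.5, computed with the Universal PBM Analysis Suite. Scale: above 0.35 generally sequence-specific binding.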
row,Sequence,PBM E-score
1,CTCCGGTC,0.248
2,CACGGATG,0.108
3,CACCAGGC,-0.103
4,CCGAATAC,0.293
5,ACAAGTAC,0.00537
6,GGGCGGAA,0.0682
7,GACGAAGA,0.0167
8,CTGTGTTC,0.093
9,AACGATAA,0.0408
10,GCCCAAGC,-0.0265
11,GACAGAGC,-0.128
12,CAGTCTTA,-0.0806
13,GCAGTACA,-0.0532
14,ACCCGCGA,-0.0511
15,TTCAAAAA,0.228
16,CAGAGCAG,-0.00548
17,ACCCAACC,-0.191
18,AGAGATCC,-0.00438
19,ATGGCGTA,-0.111
20,ACCGGTAA,0.217
21,CGATGTGC,-0.101
22,TCCCGGAA,0.391
23,ATATATAG,0.282
24,CCCGGATA,0.286
25,TCTCCGAA,0.325
26,CCCGAGGC,-0.013

row,Sequence,PBM E-score
1,ATAATTAC,0.265
2,ATATTCCC,0.176
3,CTAGGAGA,-0.0687
4,AACGGAGA,0.107
5,AATGCCGA,0.378
6,CTCGGCAC,0.31
7,CCGGAACA,0.435
8,CCGGCTTA,0.33
9,CGCCGGAC,0.28
10,ATTATCCG,0.36
11,ACCCCGGG,0.263
12,AAATGCTT,0.0617
13,ATTTGCCC,0.0315
14,TCGCCGCA,0.0686
15,CGATAAAG,-0.00214
16,GATTGCCA,-0.0755
17,CATGCGCC,-0.092
18,GTCCGAGA,0.333
19,CCACTAAA,-0.0267
20,CAAAACCG,0.116
21,TGTTGTAA,0.148
22,AGCCGAAA,0.364
23,ATTGCCAG,-0.0205
24,CCGGTAGA,0.264
25,GCCGATTA,0.274
26,AGGCCGGA,0.247

row,Sequence,PBM E-score
1,CTCACCCA,-0.0925
2,AGCTTTTC,0.0452
3,CCGAACAA,0.322
4,ATCCGGGA,0.258
5,AAATCGGG,0.0884
6,GCCGAGGA,0.335
7,ACGGCCCG,0.146
8,AGGACCTG,-0.174
9,CGGTTGAC,0.113
10,GATGAGCC,-0.0364
11,AATAAATA,0.414
12,ATTGAGCG,-0.0456
13,GTCGGCAC,0.1
14,CGGATCAA,0.318
15,CGGAAATC,0.315
16,AGTTATGG,-0.0312
17,AAGCCGGG,0.246
18,GGAAAAAA,0.304
19,ACCGAACC,0.0575
20,CAATTCCC,0.178
21,CGTCGGAA,0.24
22,AGCTTGGA,-0.226
23,CCCGGAAA,0.396
24,TATAAATA,0.266
25,AATTCGGG,0.103
26,CCCGAGGA,0.0175

row,Sequence,PBM E-score
1,GTGAATCA,-0.0703
2,CCGGTTGA,0.321
3,ACCGGAAA,0.376
4,AACCGGGT,0.202
5,AAAACCCG,0.163
6,CGGACCAG,0.185
7,CCCTCAAG,-0.297
8,CACTCGGG,0.0303
9,ACGGAACG,0.212
10,GTACGAGA,-0.1
11,GCCCGTGA,-0.132
12,TACAGTCA,-0.0508
13,ACGGCAGG,-0.117
14,GCGCCGCC,0.122
15,AAGCCGGA,0.411
16,ATCCGTTA,0.367
17,AAATCGGA,0.308
18,ATCGGAAC,0.291
19,ATATGGTG,-0.0255
20,CGGCCGAG,0.372
21,CGTTGTTC,-0.00041
22,ATGCTATG,-0.117
23,AGACCTAT,0.0227
24,CAATCCGC,0.095
25,CAGGTCGG,-0.119
26,GCTCGGTA,0.129

row,Sequence,PBM E-score
1,CAATTAAG,0.21
2,AAACCCAC,0.0014
3,AGTTCACG,-0.0529
4,CGGAAAAA,0.394
5,CGGAGCCG,0.309
6,AAAGCCGA,0.174
7,CCGGAACG,0.329
8,ATTTTAAA,0.331
9,GGGCTAGA,-0.183
10,ATACGGAC,0.117
11,CCGAACCG,0.329
12,GCCCGGCC,0.242
13,TCGCCGAA,0.316
14,ACCGTGAG,-0.158
15,CATTTCCG,0.3
16,ATCGGACA,0.303
17,GCTTCCTA,0.0691
18,ACGGCACA,0.0865
19,AACGGATA,0.374
20,GGGGAACA,-0.17
21,CCCATGAC,-0.117
22,ATATCCGC,0.178
23,GCCGTTAC,0.119
24,TCGAGAAA,0.0245
25,CAGCCTGA,-0.0443
26,ACCTCAAA,0.137

row,Sequence,PBM E-score
1,ATTGTTTG,0.137
2,GACGGATA,0.125
3,AAGTGGGA,0.034
4,CTCGGCGA,0.399
5,ACCGGAAG,0.279
6,ATGTTCCA,0.016
7,CGTAAGTC,-0.00193
8,CCTCCGCA,-0.247
9,AGTTTCCC,-0.0163
10,CATGTGAA,-0.0476
11,CATCCGCA,0.108
12,CAGCTACC,-0.113
13,ATTGGCCA,-0.148
14,CACATCCG,0.282
15,GTTCCAAA,0.158
16,CATCGAAG,-0.0421
17,CCGGCTGA,0.327
18,ATTATGGC,0.0693
19,CGGGCCGC,0.137
20,GAGTGGCC,-0.0531
21,ACCACGGA,0.107
22,AACAATAC,0.0929
23,ACATCTCC,0.128
24,ATTCCCGA,0.162
25,AATGCCTA,-0.0279
26,CAGGATAG,0.0949

row,Sequence,PBM E-score
1,CGGAACGC,0.241
2,AAATGAGC,0.038
3,GGTGTTCA,0.0476
4,AATTCGGA,0.343
5,ATTCGGAG,0.205
6,AGTCCGAC,-0.14
7,GAAAGAGC,-0.0552
8,GTGCACAA,-0.028
9,AAACTAGC,-0.093
10,ACGGATAA,0.299
11,CACCGGAG,0.173
12,CATGCCGC,0.181
13,ACCTCCGT,0.107
14,CAATTCAG,-0.0853
15,CAACTCCG,0.197
16,CAGCCGGA,0.392
17,TGGCTAAA,0.0133
18,CCTCCTTA,-0.179
19,ATTCGGAC,0.349
20,GTTCCGCA,0.268
